Several values for one entry are separate records, joined by “and”; a condition that tells them apart may be missing. Equal entries are not always repeated. Inconclusive results are not listed. Entries that show only a call come without a potency. The source holds several records for some structures; these can differ, active in one and inactive in another. Activity calls are given as the source filed them. Unless noted, calls come from the whole dose curve.
Assays:
[1] = Nuclear factor erythroid 2-related factor 2/antioxidant responsive element (Nrf2/ARE) small molecule agonists: qHTS cell viability counter screen in human keratinocytes (AID 1919968; active = well fitted curve in the direction sought with a large enough effect in the repeat runs; an effect the other way counts as inactive or inconclusive; note: nearly all actives have a fitted effect of over 55% in size; note: potency is the fitted concentration of half-maximal effect)
How it was run: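 Viability counter-screen: KeratinoSens reporter cells, DMSO-delivered compounds, 23 h at 37 C, CellTiter-Fluor fluorescence.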

[2] = Nuclear factor erythroid 2-related factor 2/antioxidant responsive element (Nrf2/ARE) small molecule agonists: luciferase reporter gene qHTS assay in human keratinocytes (AID 1919969); note: nearly all actives have a fitted effect of over 35% in size; note: potency is the fitted concentration of half-maximal effect
[3] = target: Gonadotropin-releasing hormone receptor (Homo sapiens) (UniProt P30968); assay: Human gonadotropin-releasing hormone receptor (GnRHR) small molecule agonists, calcium flux assay in GnRHR-HEK293 cells (AID 1920063); note: nearly all actives have a fitted effect of over 35% in size; note: potency is the fitted concentration of half-maximal effect
Sequence of Gonadotropin-releasing hormone receptor (Homo sapiens) (P30968 whole entry, looked up): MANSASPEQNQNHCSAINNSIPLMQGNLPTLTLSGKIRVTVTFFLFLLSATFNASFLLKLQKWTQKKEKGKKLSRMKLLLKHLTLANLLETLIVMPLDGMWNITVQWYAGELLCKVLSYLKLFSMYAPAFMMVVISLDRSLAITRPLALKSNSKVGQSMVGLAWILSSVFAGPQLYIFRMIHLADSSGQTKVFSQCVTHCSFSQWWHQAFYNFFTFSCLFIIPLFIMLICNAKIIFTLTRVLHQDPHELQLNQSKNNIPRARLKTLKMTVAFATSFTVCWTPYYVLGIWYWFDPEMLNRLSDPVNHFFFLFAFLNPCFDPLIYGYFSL
How it was run: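 Tox21-format agonist screen using human GnRHR-expressing HEK293 cells and a fluorescent calcium dye; kinetic 3-min fluorescence reading after compound addition, 15-point concentration series run in triplicate.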

[4] = target: KiSS-1 receptor (Homo sapiens) (UniProt Q969F8); assay: Human kisspeptin (KISS1R) small molecule agonists, calcium flux assay in KISS1R-HEK293 cells (AID 1920064; active = well fitted curve in the direction sought with a large enough effect in the repeat runs; an effect the other way counts as inactive or inconclusive; note: potency is the fitted concentration of half-maximal effect)
Sequence of KiSS-1 receptor (Homo sapiens) (Q969F8 whole entry, looked up): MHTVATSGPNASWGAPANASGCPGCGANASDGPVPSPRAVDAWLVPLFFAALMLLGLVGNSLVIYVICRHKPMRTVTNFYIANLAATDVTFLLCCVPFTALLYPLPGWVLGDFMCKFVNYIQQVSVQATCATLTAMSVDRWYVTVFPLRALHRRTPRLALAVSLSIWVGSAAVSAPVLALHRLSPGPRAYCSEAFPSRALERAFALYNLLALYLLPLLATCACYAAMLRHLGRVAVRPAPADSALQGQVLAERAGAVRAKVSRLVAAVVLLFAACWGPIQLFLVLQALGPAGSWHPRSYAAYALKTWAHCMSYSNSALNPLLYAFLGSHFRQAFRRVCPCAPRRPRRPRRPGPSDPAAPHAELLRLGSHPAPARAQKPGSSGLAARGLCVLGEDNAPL
How it was run: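 Intracellular calcium mobilization in KISS1R-HEK293 cells was recorded by fluorescence (Ex/Em 480/540) for 3 min following compound addition to cells pre-loaded 1 h with calcium dye.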

[5] = G protein-coupled receptor (GPCR) small molecule agonists, calcium flux assay: HEK293 wild type cell line counter screen (AID 1920065); note: potency is the fitted concentration of half-maximal effect
How it was run: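 In this agonist-mode screen, ATP is the positive control and DMSO the vehicle. Cells grow 18 h before a 1 h dye incubation at 37 C; signal is taken at Ex/Em 480/540 over 3 min.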

[6] = p53 small molecule agonists, cell-based qHTS assay with human liver microsomes (AID 1963577);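 note: p53 response element beta-lactamase reporter cells with liver microsomes plus NADPH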
How it was run: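 In this qHTS, p53 response-element beta-lactamase cells receive test compound together with a microsome/NADPH activating system (0.5 mg/mL final each) and are incubated 16 h at 37 C before LiveBLAzer fluorescence detection.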

[7] = p53 small molecule agonists, cell-based qHTS assay with rat liver microsomes (AID 1963578)
How it was run: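 Agonist mode in p53RE-bla reporter cells, with compounds co-incubated 16 h at 37 C alongside 0.5 mg/mL rat liver microsomes and 0.5 mg/mL NADPH (final), followed by a 2 h LiveBLAzer detection step.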

[8] = p53 small molecule agonists, cell-based qHTS assay with human liver microsomes: qHTS cell viability counter screen (AID 1963579); note: nearly all actives have a fitted effect of over 45% in size; note: potency is the fitted concentration of half-maximal effect
How it was run: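 Metabolically activated exposure: compounds, human liver microsomes and NADPH (0.5 mg/mL final apiece) were added to p53RE-bla cells seeded 5 h earlier, left 16 h at 37 C, and then assessed for viability by CellTiter-Glo luminescence.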

[9] = p53 small molecule agonists, cell-based qHTS assay with rat liver microsomes: qHTS cell viability counter screen (AID 1963580); note: nearly all actives have a fitted effect of over 45% in size; note: potency is the fitted concentration of half-maximal effect
How it was run: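 Intracellular ATP, by CellTiter-Glo luminescence, defines viability. HCT-116 p53RE-bla cells, 4,000 per well, were compound-treated in the presence of rat liver microsomes and NADPH for 16 h at 37 C.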

[10] = p53 small molecule agonists, cell-based qHTS assay: qHTS cell viability counter screen (AID 1963581); note: nearly all actives have a fitted effect of over 45% in size; note: potency is the fitted concentration of half-maximal effect
How it was run: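 Compounds are pinned onto HCT-116 p53RE-bla cells and left 16 h at 37 C. Following the reporter FRET read, ATP is quantified by CellTiter-Glo luminescence after 30 min at room temperature.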

[11] = target: 5-hydroxytryptamine receptor 2A (Homo sapiens) (UniProt P28223); assay: 5-hydroxytryptamine receptor 2A (HTR2A) small molecule antagonists, cell-based qHTS assay (AID 1963586); note: nearly all actives have a fitted effect of over 45% in size; note: potency is the fitted concentration of half-maximal effect
Sequence of 5-hydroxytryptamine receptor 2A (Homo sapiens) (P28223 whole entry, looked up): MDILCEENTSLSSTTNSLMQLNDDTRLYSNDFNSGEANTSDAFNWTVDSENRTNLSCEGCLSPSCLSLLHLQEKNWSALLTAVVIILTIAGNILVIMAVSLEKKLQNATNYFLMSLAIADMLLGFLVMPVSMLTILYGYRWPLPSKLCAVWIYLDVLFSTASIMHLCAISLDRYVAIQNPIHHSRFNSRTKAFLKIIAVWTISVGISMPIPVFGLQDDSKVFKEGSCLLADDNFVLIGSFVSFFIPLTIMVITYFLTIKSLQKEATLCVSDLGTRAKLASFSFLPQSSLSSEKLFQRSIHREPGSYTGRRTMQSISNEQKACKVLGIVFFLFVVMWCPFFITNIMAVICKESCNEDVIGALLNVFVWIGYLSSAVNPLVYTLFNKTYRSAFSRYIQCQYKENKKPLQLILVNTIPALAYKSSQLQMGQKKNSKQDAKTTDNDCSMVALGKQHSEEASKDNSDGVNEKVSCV
How it was run: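 Antagonist-mode intracellular calcium assay: DOI (4 nM) added after 5 min compound pre-incubation at room temperature to dye-loaded HTR2A-CHO cells. Fluorescence followed for 3 min, sampled every second.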

[12] = target: 5-hydroxytryptamine receptor 2A (Homo sapiens) (UniProt P28223); assay: 5-hydroxytryptamine receptor 2A (HTR2A) small molecule agonists, cell-based qHTS assay (AID 1963587); note: nearly all actives have a fitted effect of over 30% in size; note: potency is the fitted concentration of half-maximal effect
How it was run: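 Kinetic calcium-flux fluorescence (2 min, 1 sec intervals) after compound addition in agonist mode. HTR2A-CHO cells were cultured 18 h, then dye-loaded 1 h at 37 C.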

[13] = target: Muscarinic acetylcholine receptor M1 (Homo sapiens) (UniProt P11229); assay: Cholinergic receptor muscarinic 1 (CHRM1) small molecule antagonists, cell-based qHTS assay (AID 1963588); note: nearly all actives have a fitted effect of over 40% in size; note: potency is the fitted concentration of half-maximal effect
Sequence of Muscarinic acetylcholine receptor M1 (Homo sapiens) (P11229 whole entry, looked up): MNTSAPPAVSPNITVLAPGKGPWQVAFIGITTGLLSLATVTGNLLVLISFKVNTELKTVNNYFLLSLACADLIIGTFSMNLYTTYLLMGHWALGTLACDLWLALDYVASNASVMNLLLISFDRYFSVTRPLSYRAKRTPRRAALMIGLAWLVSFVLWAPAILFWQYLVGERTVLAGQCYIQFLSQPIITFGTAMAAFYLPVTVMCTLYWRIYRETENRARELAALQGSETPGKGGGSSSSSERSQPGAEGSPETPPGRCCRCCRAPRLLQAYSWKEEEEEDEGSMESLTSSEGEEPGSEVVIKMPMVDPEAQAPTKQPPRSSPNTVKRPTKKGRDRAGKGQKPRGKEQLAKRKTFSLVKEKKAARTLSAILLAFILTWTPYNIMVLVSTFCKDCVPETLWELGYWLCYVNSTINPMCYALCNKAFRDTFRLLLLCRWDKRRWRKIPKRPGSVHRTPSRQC
How it was run: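 CHRM1-CHO calcium-flux assay, antagonist mode. Cells were seeded 18 h, dye-loaded 1 h at 37 C and given compound for 5 min at RT, then acetylcholine was added at 50nM. FDSS fluorescence was read 3 min; 15 concentrations, three runs.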

[14] = target: Muscarinic acetylcholine receptor M1 (Homo sapiens) (UniProt P11229); assay: Cholinergic receptor muscarinic 1 (CHRM1) small molecule agonists, cell-based qHTS assay (AID 1963589); note: nearly all actives have a fitted effect of over 35% in size; note: potency is the fitted concentration of half-maximal effect
How it was run: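 Stable CHRM1-CHO cells (human receptor) were incubated 18 h, dye-loaded for 1 h at 37 C and exposed to test compounds for agonist activity, with calcium-dependent fluorescence followed kinetically.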

[15] = cAMP Responsive Elements (CRE) small molecule antagonists, cell-based qHTS assay (AID 1963591; active = well fitted inhibition curve with a large enough effect in the signal ratio in the repeat runs, not every such curve was filed as active; the % refers to the signal ratio)
How it was run: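 qHTS in CRE-bla HEK 293T cells: compound in DMSO, then 0.25 uM NKH477 (final), 3 h at 37 °C/5% CO2; beta-lactamase FRET read-out after 2 h substrate incubation.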

[16] = target: Beta-2 adrenergic receptor (Homo sapiens) (UniProt P07550); assay: Adrenergic beta2 receptor (ADRB2) small molecule antagonists, cell-based qHTS assay (AID 1963592); note: nearly all actives have a fitted effect of over 50% in size; note: potency is the fitted concentration of half-maximal effect
Sequence of Beta-2 adrenergic receptor (Homo sapiens) (P07550 whole entry, looked up): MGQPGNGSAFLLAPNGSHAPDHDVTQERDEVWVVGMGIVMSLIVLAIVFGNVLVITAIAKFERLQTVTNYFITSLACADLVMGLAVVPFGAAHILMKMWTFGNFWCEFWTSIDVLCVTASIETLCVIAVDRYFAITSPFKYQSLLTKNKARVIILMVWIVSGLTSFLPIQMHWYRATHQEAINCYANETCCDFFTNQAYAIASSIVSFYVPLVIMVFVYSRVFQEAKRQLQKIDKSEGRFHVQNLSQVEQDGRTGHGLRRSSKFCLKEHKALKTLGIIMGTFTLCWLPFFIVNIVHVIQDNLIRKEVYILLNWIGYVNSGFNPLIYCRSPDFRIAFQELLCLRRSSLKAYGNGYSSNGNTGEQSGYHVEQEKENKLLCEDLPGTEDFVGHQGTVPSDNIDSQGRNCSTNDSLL
How it was run: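 Cells (CHO, stable ADRB2 overexpression) incubated 18-20hr at 37C; compounds added from DMSO; agonist mix (1nM isoproterenol, 100uM IBMX, 25uM Ro-20-1724) added; 0.5hr RT; d2-cAMP and anti-cAMP-cryptate added; 1hr RT; 665/615 nm read.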

[17] = target: D(2) dopamine receptor (Homo sapiens) (UniProt P14416); assay: Dopamine D2 receptor (DRD2) small molecule agonists, cell-based qHTS assay (AID 1963594); note: nearly all actives have a fitted effect of over 35% in size
Sequence of D(2) dopamine receptor (Homo sapiens) (P14416 whole entry, looked up): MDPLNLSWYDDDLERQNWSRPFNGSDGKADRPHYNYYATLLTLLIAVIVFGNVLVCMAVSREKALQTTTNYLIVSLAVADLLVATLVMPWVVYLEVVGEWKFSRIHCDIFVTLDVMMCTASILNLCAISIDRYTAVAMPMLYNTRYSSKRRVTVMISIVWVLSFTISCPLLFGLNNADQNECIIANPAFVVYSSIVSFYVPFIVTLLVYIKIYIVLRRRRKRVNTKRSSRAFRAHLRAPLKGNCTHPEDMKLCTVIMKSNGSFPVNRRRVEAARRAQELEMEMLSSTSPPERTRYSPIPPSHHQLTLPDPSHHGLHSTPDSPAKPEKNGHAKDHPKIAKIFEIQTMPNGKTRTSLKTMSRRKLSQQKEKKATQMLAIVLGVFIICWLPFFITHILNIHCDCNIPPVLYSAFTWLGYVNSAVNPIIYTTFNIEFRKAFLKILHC
How it was run: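 cAMP accumulation in DRD2-HEK293 cells measured by HTRF after 1 h detection; compounds added 10 min before NKH477 (200nM […]) forskolin-analogue stimulation, 30 min at room temperature, with Ro20-1724 present at 0.1 mM final.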

[18] = target: D(2) dopamine receptor (Homo sapiens) (UniProt P14416); assay: Dopamine D2 receptor (DRD2) small molecule antagonists, cell-based qHTS assay (AID 1963595; active = well fitted inhibition curve with a large enough effect in the signal ratio in the repeat runs, with a control signal flat; the % refers to the signal ratio; note: potency is the fitted concentration of half-maximal effect)
How it was run: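 Readout: HTRF cAMP, cAMP-d2 competing with cellular cAMP for anti-cAMP cryptate, read after 1 h. Cells: DRD2-HEK293. Conditions: 0.1 mM Ro20-1724, 12 nM quinpirole, 200 nM NKH477, 30 min RT.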

[19] = cAMP Responsive Elements (CRE) small molecule agonists, cell-based qHTS assay (AID 1963590)
How it was run: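 FRET-based beta-lactamase readout (LiveBLAzer B/G, 2 h RT) quantified CRE activation in HEK 293T CRE-bla cells after 3 h treatment with DMSO-dissolved compounds.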

SMILES | Potency [1] | Potency [2] | Potency [3] | Potency [4] | Potency [5] | Potency [6] | Potency [7] | Potency [8] | Potency [9] | Potency [10] | Potency [11] | Potency [12] | Potency [13] | Potency [14] | Potency [15] | Potency [16] | Potency [17] | Potency [18] | Potency [19]
Oc1c(Cl)c(Cl)c(Cl)c(Cl)c1Cl | 30 µM (active) | inactive | inactive | inactive | inactive | inactive | inactive | inactive | inactive | inactive | 23.2 µM (active) and inactive | inactive | inactive | inactive | inactive | inactive | inactive | inactive | 
O=C(O)c1nn(Cc2ccc(Cl)cc2Cl)c2ccccc12 | inactive | inactive | inactive | inactive | inactive | inactive | inactive | inactive | inactive | inactive | inactive |  | inactive | inactive |  | inactive |  | inactive | 
CCC[CH2][Sn]([Cl])([CH2]CCC)[CH2]CCC | 244 nM (active) and 486 nM (active) | 244 nM (active) and 486 nM (active) | 7.78 µM (active) and 38.9 µM (active) | 43.6 µM (active) | 34.7 µM (active) | inactive | inactive | 6.48 µM (active) and 5.76 µM (active) | 4.09 µM (active) and 4.08 µM (active) | 1.29 µM (active) and inactive | 18.8 µM (active) | 11 µM (active) and 34.7 µM (active) | 16.8 µM (active) |  |  | 1.09 µM (active) and 1.37 µM (active) |  | 15.4 µM (active) and 19.3 µM (active) | 
O=P(OCCCl)(OCCCl)OCCCl | inactive | inactive | inactive | inactive | inactive | inactive | inactive | inactive | inactive | inactive |  | inactive | inactive | inactive | inactive | inactive | inactive | inactive | inactive
CCCCCCCCCCCCCC[P+](CCCCCC)(CCCCCC)CCCCCC | 7.73 µM (active) and 19.5 µM (active) and inactive | inactive | inactive | inactive | inactive | inactive | inactive | 14.5 µM (active) and 20.6 µM (active) and inactive | 16.3 µM (active) and 20.6 µM (active) and inactive | 7.29 µM (active) and 18.4 µM (active) |  | inactive | inactive |  |  | inactive | inactive | 12.2 µM (active) and 21.9 µM (active) and inactive | 
CC(=O)[O][Hg][c]1ccccc1 | 1.08 µM (active) and 2.17 µM (active) and 3.35 µM (active) | 864 nM (active) and 2.66 µM (active) | 34.4 µM (active) and 24.5 µM (active) | inactive | inactive | inactive | inactive | 4.04 µM (active) and 5.13 µM (active) | 3.6 µM (active) and 5.76 µM (active) and 11.2 µM (active) | 1.61 µM (active) and 4.08 µM (active) and 5 µM (active) | inactive | 21.7 µM (active) and 54.9 µM (active) and inactive | inactive | 43.6 µM (active) |  |  |  | 6.06 µM (active) and 2.73 µM (active) and 5.96 µM (active) | 
CCCCCCCCn1sccc1=O | 1.22 µM (active) and 1.43 µM (active) | 612 nM (active) and 641 nM (active) | inactive | inactive | inactive | inactive | inactive | 40.9 µM (active) and inactive | 4.09 µM (active) and 1.35 µM (active) | 40.9 µM (active) and 38.1 µM (active) | inactive and 1.11 µM (active) | inactive and 25.7 µM (active) | inactive | inactive |  | inactive |  | inactive | 

Source: PubChem BioAssay (Tox21)
